Reference: PMC7862700, “An all-to-all approach to the identification of sequence-specific readers for epigenetic DNA modifications on cytosine”

What was measured:
Assay in all cases: DAPPL (digital affinity profiling via proximity ligation, sequencing); 10 mM Tris-HCl pH 7.5, 50 mM NaCl, 1 mM DTT, 4% glycerol, room temperature, 30 min; GST-TFs on glutathione beads, 16-mer random dsDNA library, 0.1% formaldehyde crosslink after washing; high values mean tight binding
SPIB = SPIB (Homo sapiens, UniProt Q01892 1-262); conditions: protein: recombinant; tags: N-terminal GST; dsDNA, one strand shown
Sequence of SPIB (Q01892 whole entry, the tested form may be a part): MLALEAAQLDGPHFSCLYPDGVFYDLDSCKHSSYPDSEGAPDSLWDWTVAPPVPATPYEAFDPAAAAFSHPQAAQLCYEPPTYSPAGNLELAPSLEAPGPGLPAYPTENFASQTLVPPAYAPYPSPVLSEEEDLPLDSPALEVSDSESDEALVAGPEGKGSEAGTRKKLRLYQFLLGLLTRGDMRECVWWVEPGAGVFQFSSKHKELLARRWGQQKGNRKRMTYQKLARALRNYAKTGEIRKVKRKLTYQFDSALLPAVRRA
How it was run: (§1)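 GST fusions of human transcription factors were expressed in yeast and captured with glutathione beads. Once given DNA barcodes and pooled alongside a tag-only sample, they were incubated for 30 min at room temperature with 200 nmole of a random double-stranded 16-mer DNA library in Tris/NaCl/DTT/glycerol buffer, then washed, crosslinked (0.1% formaldehyde), proximity-ligated, PCR-amplified and sequenced on an Illumina NextSeq500. The binding signal of each hexamer is its read frequency for a factor divided by its frequency for the tag-only sample.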

HSF1 = HSF1 (Homo sapiens, UniProt Q00613 1-529); conditions: protein: recombinant; tags: N-terminal GST; chain copies: 3; dsDNA, one strand shown
Sequence of HSF1 (Q00613 whole entry): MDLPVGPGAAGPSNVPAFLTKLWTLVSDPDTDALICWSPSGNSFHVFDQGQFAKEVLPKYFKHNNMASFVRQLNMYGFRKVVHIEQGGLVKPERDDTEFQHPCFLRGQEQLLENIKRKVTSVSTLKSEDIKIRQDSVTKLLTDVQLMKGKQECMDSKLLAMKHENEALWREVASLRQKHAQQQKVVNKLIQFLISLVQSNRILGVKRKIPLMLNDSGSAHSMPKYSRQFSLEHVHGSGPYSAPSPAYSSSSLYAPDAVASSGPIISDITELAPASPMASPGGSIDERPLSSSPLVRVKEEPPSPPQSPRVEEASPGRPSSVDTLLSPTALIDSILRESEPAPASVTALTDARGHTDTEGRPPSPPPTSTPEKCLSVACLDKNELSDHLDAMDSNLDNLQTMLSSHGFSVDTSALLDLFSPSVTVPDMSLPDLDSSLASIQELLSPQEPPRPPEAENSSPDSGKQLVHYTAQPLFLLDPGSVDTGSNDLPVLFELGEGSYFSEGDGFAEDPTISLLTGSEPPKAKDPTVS
How it was run: as §1

ELF4 = ELF4 (Homo sapiens, UniProt Q99607 1-663); conditions: protein: recombinant; tags: N-terminal GST; dsDNA, one strand shown
Sequence of ELF4 (Q99607 whole entry): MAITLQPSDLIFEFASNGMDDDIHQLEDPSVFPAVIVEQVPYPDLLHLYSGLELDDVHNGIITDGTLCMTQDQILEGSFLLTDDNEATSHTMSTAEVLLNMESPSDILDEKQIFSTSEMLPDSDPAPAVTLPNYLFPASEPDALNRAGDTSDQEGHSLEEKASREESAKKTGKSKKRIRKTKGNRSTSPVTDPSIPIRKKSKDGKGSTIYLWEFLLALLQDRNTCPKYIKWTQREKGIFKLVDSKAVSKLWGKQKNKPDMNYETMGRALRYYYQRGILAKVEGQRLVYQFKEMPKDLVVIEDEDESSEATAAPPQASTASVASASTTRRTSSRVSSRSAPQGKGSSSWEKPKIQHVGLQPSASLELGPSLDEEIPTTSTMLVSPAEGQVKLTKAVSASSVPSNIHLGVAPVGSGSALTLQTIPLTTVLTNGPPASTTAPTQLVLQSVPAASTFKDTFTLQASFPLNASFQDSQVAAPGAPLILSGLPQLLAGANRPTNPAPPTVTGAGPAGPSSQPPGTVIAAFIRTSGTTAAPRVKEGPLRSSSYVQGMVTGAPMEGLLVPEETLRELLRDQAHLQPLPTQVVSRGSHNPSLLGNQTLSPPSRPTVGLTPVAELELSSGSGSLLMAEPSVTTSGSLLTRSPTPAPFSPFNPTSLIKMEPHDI
How it was run: as §1

ELK4 = target: T1, ELK4 (Homo sapiens, UniProt P28324-2 1-405); conditions: protein: recombinant; tags: N-terminal GST; dsDNA, one strand shown
T1 sequence: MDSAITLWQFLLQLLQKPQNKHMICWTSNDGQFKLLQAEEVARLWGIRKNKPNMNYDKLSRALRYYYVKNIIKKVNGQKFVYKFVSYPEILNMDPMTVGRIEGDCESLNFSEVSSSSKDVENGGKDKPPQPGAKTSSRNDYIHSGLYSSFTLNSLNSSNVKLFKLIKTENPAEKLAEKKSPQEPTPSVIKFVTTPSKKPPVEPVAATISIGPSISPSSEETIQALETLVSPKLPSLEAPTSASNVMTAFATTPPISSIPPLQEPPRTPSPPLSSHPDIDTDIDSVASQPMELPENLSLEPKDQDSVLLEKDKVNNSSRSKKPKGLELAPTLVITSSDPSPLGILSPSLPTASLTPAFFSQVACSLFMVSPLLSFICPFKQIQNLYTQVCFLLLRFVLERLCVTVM
How it was run: as §1

ETV2 = target: T2, ETV2 (Homo sapiens, UniProt O00321 1-342); conditions: protein: recombinant; tags: N-terminal GST; dsDNA, one strand shown
T2 sequence: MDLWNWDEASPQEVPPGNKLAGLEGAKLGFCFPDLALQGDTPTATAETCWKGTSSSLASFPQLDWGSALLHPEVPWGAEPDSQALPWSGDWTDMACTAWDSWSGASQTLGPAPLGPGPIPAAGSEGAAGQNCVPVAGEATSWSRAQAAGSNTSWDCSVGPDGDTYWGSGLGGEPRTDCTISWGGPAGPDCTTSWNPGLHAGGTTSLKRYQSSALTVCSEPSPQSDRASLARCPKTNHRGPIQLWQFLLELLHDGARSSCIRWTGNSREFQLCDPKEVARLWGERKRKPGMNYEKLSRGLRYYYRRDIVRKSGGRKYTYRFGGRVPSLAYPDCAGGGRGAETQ
How it was run: as §1

CRX = CRX (Homo sapiens, UniProt O43186 1-299); conditions: protein: recombinant; tags: N-terminal GST; dsDNA, one strand shown
Sequence of CRX (O43186 whole entry): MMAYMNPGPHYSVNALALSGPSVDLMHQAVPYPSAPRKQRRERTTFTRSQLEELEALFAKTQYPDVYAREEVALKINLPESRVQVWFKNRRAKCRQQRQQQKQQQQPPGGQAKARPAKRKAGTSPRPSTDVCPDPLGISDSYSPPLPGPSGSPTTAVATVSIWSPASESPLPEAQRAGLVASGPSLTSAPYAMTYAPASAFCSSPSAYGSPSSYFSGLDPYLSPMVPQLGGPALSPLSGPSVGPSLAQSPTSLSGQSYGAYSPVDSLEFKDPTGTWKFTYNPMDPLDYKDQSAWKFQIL
How it was run: as §1

ETV6 = ETV6 (Homo sapiens, UniProt P41212 1-452); conditions: protein: recombinant; tags: N-terminal GST; dsDNA, one strand shown
Sequence of ETV6 (P41212 whole entry): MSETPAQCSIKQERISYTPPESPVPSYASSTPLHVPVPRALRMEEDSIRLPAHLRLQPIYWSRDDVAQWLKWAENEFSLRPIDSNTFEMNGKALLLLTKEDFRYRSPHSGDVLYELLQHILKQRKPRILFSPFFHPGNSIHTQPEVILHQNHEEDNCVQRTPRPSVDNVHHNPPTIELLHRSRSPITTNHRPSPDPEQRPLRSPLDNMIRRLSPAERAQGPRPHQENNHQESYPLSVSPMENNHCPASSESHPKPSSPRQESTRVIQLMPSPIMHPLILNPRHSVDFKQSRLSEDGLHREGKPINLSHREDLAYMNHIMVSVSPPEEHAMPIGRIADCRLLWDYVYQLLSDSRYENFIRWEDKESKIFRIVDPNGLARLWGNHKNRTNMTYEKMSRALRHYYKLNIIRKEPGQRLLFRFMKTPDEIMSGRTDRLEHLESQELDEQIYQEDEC
How it was run: as §1

ETV7 = target: T3, ETV7 (Homo sapiens, UniProt Q9Y603 1-341); conditions: protein: recombinant; tags: N-terminal GST; dsDNA, one strand shown
T3 sequence: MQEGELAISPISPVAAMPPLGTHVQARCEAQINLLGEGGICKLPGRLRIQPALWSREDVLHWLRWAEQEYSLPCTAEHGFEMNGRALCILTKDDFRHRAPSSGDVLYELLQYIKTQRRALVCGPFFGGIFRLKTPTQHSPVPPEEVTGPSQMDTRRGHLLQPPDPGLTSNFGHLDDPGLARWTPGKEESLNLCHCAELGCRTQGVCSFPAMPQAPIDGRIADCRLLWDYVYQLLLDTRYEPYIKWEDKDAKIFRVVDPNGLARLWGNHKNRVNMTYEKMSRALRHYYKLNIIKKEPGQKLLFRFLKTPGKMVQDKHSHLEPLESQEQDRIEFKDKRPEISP
How it was run: as §1

ELF1 = ELF1 (Homo sapiens, UniProt P32519 1-619); conditions: protein: recombinant; tags: N-terminal GST; dsDNA, one strand shown
Sequence of ELF1 (P32519 whole entry): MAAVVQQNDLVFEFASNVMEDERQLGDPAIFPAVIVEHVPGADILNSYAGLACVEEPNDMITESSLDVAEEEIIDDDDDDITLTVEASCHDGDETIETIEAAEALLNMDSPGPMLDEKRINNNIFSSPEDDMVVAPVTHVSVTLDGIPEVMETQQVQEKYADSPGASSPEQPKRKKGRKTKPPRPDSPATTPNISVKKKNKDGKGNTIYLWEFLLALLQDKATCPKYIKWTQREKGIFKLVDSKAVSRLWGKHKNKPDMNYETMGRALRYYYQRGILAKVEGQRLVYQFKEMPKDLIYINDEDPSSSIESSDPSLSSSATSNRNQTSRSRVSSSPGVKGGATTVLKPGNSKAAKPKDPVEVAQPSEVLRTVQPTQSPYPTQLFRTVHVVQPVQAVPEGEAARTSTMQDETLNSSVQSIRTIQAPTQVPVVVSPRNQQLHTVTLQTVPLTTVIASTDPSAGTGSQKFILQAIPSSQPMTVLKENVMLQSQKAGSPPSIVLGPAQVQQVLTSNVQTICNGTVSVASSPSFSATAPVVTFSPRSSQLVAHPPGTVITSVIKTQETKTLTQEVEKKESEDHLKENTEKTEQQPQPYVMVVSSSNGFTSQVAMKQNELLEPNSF
How it was run: as §1

ELK3 = target: T4, ELK3 (Homo sapiens, UniProt P41970 1-407); conditions: protein: recombinant; tags: N-terminal GST; dsDNA, one strand shown
T4 sequence: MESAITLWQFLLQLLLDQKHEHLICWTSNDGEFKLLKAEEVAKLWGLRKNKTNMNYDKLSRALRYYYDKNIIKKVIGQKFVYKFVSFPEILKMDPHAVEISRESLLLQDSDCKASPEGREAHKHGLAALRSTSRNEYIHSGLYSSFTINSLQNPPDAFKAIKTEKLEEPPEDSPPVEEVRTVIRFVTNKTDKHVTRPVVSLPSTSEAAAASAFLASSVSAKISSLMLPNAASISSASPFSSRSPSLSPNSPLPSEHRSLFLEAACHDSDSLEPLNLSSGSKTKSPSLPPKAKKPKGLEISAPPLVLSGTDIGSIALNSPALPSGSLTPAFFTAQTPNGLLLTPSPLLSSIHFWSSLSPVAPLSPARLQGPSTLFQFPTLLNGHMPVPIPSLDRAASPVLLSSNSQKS
How it was run: as §1

ELF3 = target: T5, ELF3 (Homo sapiens, UniProt P78545 1-371); conditions: protein: recombinant; tags: N-terminal GST; dsDNA, one strand shown
T5 sequence: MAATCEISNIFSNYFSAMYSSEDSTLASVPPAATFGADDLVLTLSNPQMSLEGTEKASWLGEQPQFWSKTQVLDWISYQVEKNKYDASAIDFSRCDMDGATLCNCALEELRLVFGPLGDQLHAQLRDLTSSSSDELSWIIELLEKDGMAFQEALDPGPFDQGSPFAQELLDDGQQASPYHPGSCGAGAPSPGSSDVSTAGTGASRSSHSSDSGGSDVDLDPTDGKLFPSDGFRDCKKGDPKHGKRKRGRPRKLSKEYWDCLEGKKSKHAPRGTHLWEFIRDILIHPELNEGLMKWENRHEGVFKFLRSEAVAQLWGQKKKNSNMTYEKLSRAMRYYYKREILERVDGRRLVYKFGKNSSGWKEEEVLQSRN
How it was run: as §1

| Sequence | binding signal (SPIB) | binding signal (HSF1) | binding signal (ELF4) | binding signal (ELK4) | binding signal (ETV2) | binding signal (CRX) | binding signal (ETV6) | binding signal (ETV7) | binding signal (ELF1) | binding signal (ELK3) | binding signal (ELF3) |
| --- | --- | --- | --- | --- | --- | --- | --- | --- | --- | --- | --- |
| GATAAA | 1.04 fold enrichment (6-mer frequency, TF over GST control) | 1.21 fold enrichment (6-mer frequency, TF over GST control) | 1.01 fold enrichment (6-mer frequency, TF over GST control) | 1.02 fold enrichment (6-mer frequency, TF over GST control) | 1.12 fold enrichment (6-mer frequency, TF over GST control) | 1.55 fold enrichment (6-mer frequency, TF over GST control) | 1 fold enrichment (6-mer frequency, TF over GST control) |  |  |  |  |
| CGAAGT |  | 1.08 fold enrichment (6-mer frequency, TF over GST control) |  | 1 fold enrichment (6-mer frequency, TF over GST control) | 1.03 fold enrichment (6-mer frequency, TF over GST control) |  |  | 1.06 fold enrichment (6-mer frequency, TF over GST control) |  |  |  |
| GAATGA |  | 1.15 fold enrichment (6-mer frequency, TF over GST control) | 1 fold enrichment (6-mer frequency, TF over GST control) |  | 1.11 fold enrichment (6-mer frequency, TF over GST control) |  | 1.02 fold enrichment (6-mer frequency, TF over GST control) |  | 1 fold enrichment (6-mer frequency, TF over GST control) | 1.02 fold enrichment (6-mer frequency, TF over GST control) | 1.07 fold enrichment (6-mer frequency, TF over GST control) |
